Compounds with a hit are over-represented: about 27% of the library has one in this group of screens.
CYP2C9 activ: activators of human CYP2C9; P11712; recombinant CYP2C9, luciferin-H conversion, luminescence; hits give high values; factor 1 = untreated enzyme, 0 = blocked; activation factor at 5 µM; 96,000 compounds, 1.4% hits; AID 1024;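 active = activation factor of 2 or more for CYP2C9 at a 5 µM dose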
Cav3 T inh: blocks human Cav3.2 T-type calcium channel; O95180; Cav3.2-expressing cells, Fluo-4 calcium fluorescence FDSS; hits give low values; B-score at 10 µM; 100,000 compounds, 4% hits; AID 449739;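 active = single-dose well whose peak fluorescence ratio is a statistical outlier from its plate by either plate-standardised score or position-corrected B-score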
CYP2C19 inh: inhibitors of human CYP2C19; CYP2C19 Supersomes, luciferin-H EGE luminescence, 30 min; P33261; 96,000 compounds, 21% hits; inhibition, % at 5 µM; AID 778;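 active = CYP2C19 inhibition above a set limit at 5 µM in the primary screen, cut at about 50% in these data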
CYP2C9 inh: inhibitors of human CYP2C9. P11712. CYP2C9 Supersomes, luciferin-H conversion, luminescence. inhibition, % at 5 µM. 96,000 compounds, 20% hits. AID 777;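 active = blocking of liver enzyme CYP2C9 beyond about 50% at 5 µM, limit read from the data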
CYP2C19 act: activators of human cytochrome P450 2C19; P33261; recombinant CYP2C19, luciferin-H EGE luminescence; hits give high values; 0 = fully inhibited enzyme, 1 = untreated enzyme; activation factor at 5 µM; 96,000 tested, under 10 active;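 active = activation factor of at least 2 at 5 µM in the primary screen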
Of the large screens only hits and unclear results are named; the others gave an inactive call.

N#CCSc1ncnc2sc3c(c12)CCC3	none (no result: Cav3 T inh)
COC(=O)CCN(C)CCC(=O)OC	none
Cc1ccc(S(=O)(=O)N/N=C\c2ccc3c(c2)OCO3)cc1	CYP2C19 inh 59, CYP2C9 inh 75
Cc1ccc(OCC(O)Cn2c(=N)n(Cc3ccccc3)c3ccccc32)cc1 (stereo unspecified)	Cav3 T inh -5.3
C#CCOC(=O)c1ccccc1C(=O)O	none (no result: CYP2C9 activ, CYP2C19 inh, CYP2C9 inh, CYP2C19 act)
O=C(Cc1cccs1)N(Cc1ccco1)C1(C(=O)NC2CCCC2)CCCCC1	Cav3 T inh -5.2, CYP2C9 inh 60
CCn1ncc(Cl)c1C(=O)NC(C)c1ccccc1 (stereo unspecified)	CYP2C19 inh 62
CC#CCCCC(=O)Nc1cccc(C(=O)O)c1	none
CCN(CC)CC(=O)Nc1c(C)cc(C(C)(C)C)cc1C	none
O=C(NCCNc1ccc([N+](=O)[O-])cc1)c1ccccc1Br	none
COC(C[C@@H](O)[C@@H](C)[C@@H](O)COCc1ccccc1)OC	none (no result: CYP2C9 activ, CYP2C19 inh, CYP2C9 inh, CYP2C19 act)
COc1ccc(OC)c(NC(=O)CN(c2ccc(C)cc2)S(=O)(=O)c2c(C)noc2C)c1	none
Cc1cc(C(=O)CSc2nc(N)cc(=O)[nH]2)c(C)n1CCc1ccc(F)cc1	none
FC(F)(F)c1nnc2ccc(N3CCCC3)nn12	none
COc1ccccc1CNS(=O)(=O)c1c(C)[nH]c(=O)[nH]c1=O	none
O=C(Cn1cnc2ccccc2c1=O)c1cccs1	none
CCCN1C(=O)SC(CC(=O)Nc2cccc3ccccc23)C1=O (stereo unspecified)	none (no result: CYP2C9 activ, CYP2C19 inh, CYP2C9 inh, CYP2C19 act)
CCN(CC)S(=O)(=O)c1ccc2c(c1)nc(SCc1nc3ccsc3c(=O)[nH]1)n2CC	CYP2C9 inh 69
c1ccc(Cn2ncc3c(N4CCCCC4)ncnc32)cc1	CYP2C19 inh 67
COc1cccc(C2C3=C(CC(C)(C)CC3=O)OC(N)=C2[N+](=O)[O-])c1 (stereo unspecified)	none
CCSc1nnc(Nc2ccccc2)s1	none
Cc1nc(C(=O)N(C)C)nn1-c1ccc(Cl)cc1Cl	none
CC1(C)CC(=O)C(C=NCCO)=C(O)C1	none
OC(Cn1cncn1)(c1ccccc1)c1ccccc1	CYP2C19 inh 51, CYP2C9 inh 76
COc1ccccc1NC(=O)CN1C(=O)C(C)Oc2ccccc21 (stereo unspecified)	CYP2C19 inh 84.7, CYP2C9 inh 61.2
CC(C)(C)OC(=O)NCCc1nnc(SCC(N)=O)o1	none
COc1ccc2nc(N/C(N)=N/C(=S)Nc3cccc(C)c3)nc(C)c2c1	none (no result: CYP2C9 activ, CYP2C19 inh, CYP2C9 inh, CYP2C19 act)
CCOC(=O)C1CCN(Cc2ccccc2C)CC1	CYP2C19 inh 77
COc1ccccc1C(=O)Nc1ccc(N2CCN(S(C)(=O)=O)CC2)cc1	CYP2C19 inh 53
O=c1c(O)c(-c2cccs2)oc2ccccc12	Cav3 T inh -3.8
N=c1c2c(-c3ccccc3)c(-c3ccccc3)n(Cc3ccco3)c2ncn1CCO	Cav3 T inh -7.4 (no result: CYP2C9 activ, CYP2C19 inh, CYP2C9 inh, CYP2C19 act)
O=C(NN1C(=O)C2C(C1=O)C1C=CC2C12CC2)c1ccncc1 (stereo unspecified)	CYP2C19 inh 52
COc1ccc(C2NC(=O)N(CCCC(=O)O)C(C)=C2C(=O)OCc2ccccc2)cc1 (stereo unspecified)	none (no result: CYP2C9 activ, CYP2C19 inh, CYP2C9 inh, CYP2C19 act)
CS(=O)(=O)N(CC(=O)N1CCN(c2ccccc2)CC1)c1cccc(Br)c1	CYP2C9 activ 2.8, CYP2C19 inh 64
O=C(CSc1ncccc1-c1nc2ccccc2[nH]1)NCc1ccco1	CYP2C9 inh 55
CCc1cccc(NC(=O)c2ccc(NS(=O)(=O)c3c(C)noc3C)cc2)c1	CYP2C9 inh 51
Cc1ccc(S(=O)(=O)N2CCN(C(=O)c3ccc(OCc4c(C)noc4C)cc3)CC2)cc1	none
Cc1ccc(O)c(NC(=O)c2cccc(NC(=O)c3ccco3)c2)c1	CYP2C19 inh 53
Cc1ccc(S(=O)(=O)N2CCCC2C(=O)Nc2ccc(O)cc2)cc1 (stereo unspecified)	none
Cc1cc(Cl)ccc1NC(=S)NCCC(c1ccccc1)c1ccccc1	Cav3 T inh -3.6, CYP2C19 inh 88, CYP2C9 inh 85
Cn1c(=O)oc2cc(S(=O)(=O)NC3CCN(Cc4ccccc4)CC3)ccc21	none (no result: CYP2C9 activ, CYP2C19 inh, CYP2C9 inh, CYP2C19 act)
Cc1ccc(-n2c(C)cc(/C=N/NC(=O)c3ccncc3)c2C)c(C)c1	none
O=C(Nc1ccccc1C(F)(F)F)N1CCN(c2ccc3nnc(-c4ccc(F)cc4)n3n2)CC1	CYP2C9 inh 65.4
Cc1cccc(-c2noc(CN(C(=O)CCc3ccccc3)C(C)C)n2)c1	none
COc1cc(CNn2cn[nH]c2=S)cc(Cl)c1OCc1ccccc1	CYP2C19 inh 82
CCCCCNC(=O)c1ccccc1SC	CYP2C19 inh 59
CC(=O)Nc1ccc2[nH]c(C)cc(=O)c2c1	none
COc1ccc(C)cc1S(=O)(=O)N(C)CC(=O)N1CCC(C)CC1	none (no result: CYP2C9 activ, CYP2C19 inh, CYP2C9 inh, CYP2C19 act)
COc1ccc(CCNC(=O)COC(=O)c2ccc(Br)o2)cc1OC	CYP2C19 inh 71, CYP2C9 inh 80
c1ccc(-c2cc3c(N4CCOCC4)ncnc3s2)cc1	CYP2C19 inh 79
CC(=O)c1cc(-c2ccccc2)n(CCC(=O)NCc2cccs2)c1C	CYP2C19 inh 73, CYP2C9 inh 54
Cc1ccccc1OCCn1nc(C(=O)O)c2ccccc2c1=O	CYP2C19 inh 53.6
Cc1ccccc1C(=O)Nc1ccccc1	none
c1ccc(Nc2nnc(SCc3cccc4ccccc34)s2)cc1	CYP2C9 activ 2.1
O=C(C1CCCN(S(=O)(=O)c2cccc3nonc23)C1)N1CCC(Cc2ccccc2)CC1 (stereo unspecified)	CYP2C19 inh 51 (no result: Cav3 T inh)
CN1C=CC=C/C1=C1\SC(=S)N(C2CCCCC2)C1=O	CYP2C19 inh 58
CCC(=Nc1ccc(Cc2ccncc2)cc1)c1c(O)n(C)c(=O)n(C)c1=O	CYP2C19 inh 96, CYP2C9 inh 92
Nc1ccc(-c2nc3c(Cl)c(N)ccc3[nH]2)cc1	none
C[C@@H](C(=O)NCc1ccccn1)[C@@H]1C[C@@]1(C)[C@@H](NC(=O)OCc1ccccc1)c1ccccc1	none (no result: CYP2C9 activ, CYP2C19 inh, CYP2C9 inh, CYP2C19 act)
COC(=O)c1ccc(CS(=O)(=O)c2ccc(C)cc2)cc1	CYP2C9 inh 58
O=C(Nc1cccc(Cl)c1)c1ccncc1	CYP2C19 inh 68
COc1ccc(C2c3c(-c4ccccc4O)n[nH]c3C(=O)N2CCc2ccc(OC)c(OC)c2)cc1 (stereo unspecified)	CYP2C19 inh 85.6, CYP2C9 inh 96.1
COc1ccc(C(=O)Nc2ccc3c(c2)OCCO3)cc1	none (no result: CYP2C9 activ, CYP2C19 inh, CYP2C9 inh, CYP2C19 act)
O=c1ccc(Oc2nc(N3CCOCC3)nc(N3CCOCC3)n2)n[nH]1	none
Cc1cc(C)c(NC(=O)CSc2nnc(-c3ccncc3)n2Cc2ccco2)c(C)c1	none
COc1cccc(Cn2c(N)c(C#N)c3nc4ccccc4nc32)c1OC	none
COc1ccccc1CNC(=O)c1cccc(N(C)C)c1	CYP2C9 activ 2.3

Assay outcomes deposited in PubChem by several laboratories.
